Laboratory results from PubChem BioAssay (Tox21).
Records with an inconclusive call do not appear. Calls of active or inactive are those of the source. Unless noted, calls come from the whole dose curve; as a rule, active = well fitted curve in the direction sought with a large enough effect in the repeat runs; inconclusive = weak or mixed curves; inactive = no such curve, though single readings can be large; an effect the other way counts as inactive or inconclusive.

Columns and labels:
[1] = target: Thyrotropin-releasing hormone receptor (Homo sapiens) (UniProt P34981); test: qHTS assay to identify small molecule agonists of the thyrotropin-releasing hormone receptor (TRHR) signaling pathway (AID 1346891; calls by dose curve;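 note: HEK293 cells expressing TRHR with calcium dye readout; series mostly up to about 58 µM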)
Chain of Thyrotropin-releasing hormone receptor (Homo sapiens) (P34981 whole entry, looked up): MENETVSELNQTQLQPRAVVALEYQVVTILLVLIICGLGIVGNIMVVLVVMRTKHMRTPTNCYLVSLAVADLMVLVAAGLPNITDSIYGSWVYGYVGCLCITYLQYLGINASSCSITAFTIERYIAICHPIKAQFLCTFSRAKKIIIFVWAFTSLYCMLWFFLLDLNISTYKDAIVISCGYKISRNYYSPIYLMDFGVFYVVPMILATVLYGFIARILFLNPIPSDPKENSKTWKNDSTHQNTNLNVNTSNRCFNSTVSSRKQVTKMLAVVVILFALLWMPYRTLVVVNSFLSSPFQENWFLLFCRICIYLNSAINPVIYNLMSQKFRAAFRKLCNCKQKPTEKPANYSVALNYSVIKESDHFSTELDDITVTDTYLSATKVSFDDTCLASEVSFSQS
In short: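 Agonist-mode calcium mobilisation screen: TRHR-transfected HEK293 cells cultured overnight (18 h), dye-loaded for 2 h at 37 °C, exposed to compounds, and monitored by fluorescence for 3 min.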

[2] = Human pregnane X receptor (PXR) small molecule agonists, qHTS cell viability counter screen (AID 1346977); note: nearly all actives have a fitted effect of over 50% in size
In short: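 Measures live-cell protease fluorescence (CellTiter-Fluor) in PXR-Luc HepG2 cells treated 24hr with compounds at 37C. Cells had 5hr to attach before pin transfer of DMSO solutions.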

[3] = Caspase-3/7 induction in CHO-K1 cells by small molecules, qHTS cell viability counter screen (AID 1346979); note: nearly all actives have a fitted effect of over 35% in size
In short: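 In the same wells as the caspase read, viability of compound-treated wild-type CHO-K1 cells was assessed using CellTiter-Fluor, added after 16hr at 37C and measured by fluorescence following 1hr further incubation.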

[4] = Caspase-3/7 induction in CHO-K1 cells by small molecules, qHTS assay (AID 1346980); note: nearly all actives have a fitted effect of over 15% in size
In short: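 Wild-type cells were seeded at 1,500 per well and settled 5 hr at 37 C, 5% CO2, then exposed to DMSO-dissolved compounds for 17 hr. Caspase-Glo 3/7 reagent was added, and luminescence was read after 30min at room temperature.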

[5] = Caspase-3/7 induction in HepG2 cells by small molecules, qHTS cell viability counter screen (AID 1346981); note: series mostly up to about 92 µM; nearly all actives have a fitted effect of over 30% in size
In short: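 Treatment of HepG2 cells with DMSO-delivered compounds ran 16 hr at 37 C following a 5-hr pre-incubation of 2,000 cells/well. CellTiter-Fluor fluorescence, read after 1 hr, served as the viability measure in a qHTS format.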

[6] = target: Nuclear receptor subfamily 1 group I member 2 (Homo sapiens) (UniProt O75469); test: Human pregnane X receptor (PXR) small molecule agonists, qHTS assay (AID 1346982); note: nearly all actives have a fitted effect of over 35% in size; note: potency is the fitted concentration of half-maximal effect
Chain of Nuclear receptor subfamily 1 group I member 2 (Homo sapiens) (O75469 whole entry, looked up): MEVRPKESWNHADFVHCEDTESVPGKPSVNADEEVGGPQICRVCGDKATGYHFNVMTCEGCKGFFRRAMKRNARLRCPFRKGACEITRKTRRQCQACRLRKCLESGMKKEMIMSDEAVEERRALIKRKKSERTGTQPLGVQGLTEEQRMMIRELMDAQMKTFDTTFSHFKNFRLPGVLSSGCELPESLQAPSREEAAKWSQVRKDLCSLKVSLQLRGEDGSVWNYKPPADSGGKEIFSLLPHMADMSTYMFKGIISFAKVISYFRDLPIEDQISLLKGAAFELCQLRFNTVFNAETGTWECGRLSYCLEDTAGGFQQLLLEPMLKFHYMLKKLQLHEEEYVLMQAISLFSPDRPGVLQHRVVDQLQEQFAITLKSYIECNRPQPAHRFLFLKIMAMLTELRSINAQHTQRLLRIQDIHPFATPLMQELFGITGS
In short: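 Stable HepG2 line reporting PXR-mediated CYP3A4 expression via luciferase. Treatment: 24 hr with compounds in DMSO at 37 C. Detection: ONE-Glo luminescence.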

[7] = target: Nuclear receptor subfamily 1 group I member 2 (Rattus norvegicus) (UniProt Q9R1A7); test: Rat pregnane X receptor (rPXR) activation by small molecules, qHTS assay (AID 1346983); settings: rPXR luciferase reporter cells, One-Glo luminescence, 24 h; max activation: stronger effect = higher value; note: nearly all actives have a fitted effect of over 20% in size
Chain of Nuclear receptor subfamily 1 group I member 2 (Rattus norvegicus) (Q9R1A7 whole entry, looked up): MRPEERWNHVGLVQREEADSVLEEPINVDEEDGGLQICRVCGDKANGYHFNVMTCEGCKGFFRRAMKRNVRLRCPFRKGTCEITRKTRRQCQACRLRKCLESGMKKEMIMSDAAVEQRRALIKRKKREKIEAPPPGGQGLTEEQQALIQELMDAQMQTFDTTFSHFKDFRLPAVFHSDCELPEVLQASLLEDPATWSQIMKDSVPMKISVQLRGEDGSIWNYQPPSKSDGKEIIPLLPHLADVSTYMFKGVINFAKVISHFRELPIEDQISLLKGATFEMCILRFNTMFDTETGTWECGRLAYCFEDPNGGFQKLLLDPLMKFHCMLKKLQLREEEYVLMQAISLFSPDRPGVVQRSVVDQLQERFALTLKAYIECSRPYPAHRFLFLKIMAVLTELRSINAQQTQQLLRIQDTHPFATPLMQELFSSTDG
In short: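 Cell-based rPXR luciferase reporter assay, 2,000 cells per well, rested 5hr at 37 C before compound addition in DMSO, then 24 hr at 37 C. One-Glo reagent was added and luminescence read after 30 min at room temperature.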

[8] = target: Nuclear receptor subfamily 1 group I member 2 (Homo sapiens) (UniProt O75469); test: Human pregnane X receptor (PXR) activation by small molecules, qHTS assay (AID 1346985); note: nearly all actives have a fitted effect of over 40% in size
In short: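 DPX-2 cells (HepG2 co-transfected with a PXR response element and a CYP3A4-promoter luciferase construct) were seeded at 2,000 per well, rested 5 hr at 37C, then exposed to DMSO-dissolved compounds for 24 hr. Activation was read as luciferase luminescence.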

[9] = target: Cytochrome P450 2D6 (Homo sapiens) (UniProt P10635); test: Cytochrome P450 Family 2 Subfamily D Member 6 (CYP2D6) small molecule antagonists: luciferase reporter qHTS assay (AID 1671196); note: nearly all actives have a fitted effect of over 50% in size; note: potency is the fitted concentration of half-maximal effect
Chain of Cytochrome P450 2D6 (Homo sapiens) (P10635 whole entry, looked up): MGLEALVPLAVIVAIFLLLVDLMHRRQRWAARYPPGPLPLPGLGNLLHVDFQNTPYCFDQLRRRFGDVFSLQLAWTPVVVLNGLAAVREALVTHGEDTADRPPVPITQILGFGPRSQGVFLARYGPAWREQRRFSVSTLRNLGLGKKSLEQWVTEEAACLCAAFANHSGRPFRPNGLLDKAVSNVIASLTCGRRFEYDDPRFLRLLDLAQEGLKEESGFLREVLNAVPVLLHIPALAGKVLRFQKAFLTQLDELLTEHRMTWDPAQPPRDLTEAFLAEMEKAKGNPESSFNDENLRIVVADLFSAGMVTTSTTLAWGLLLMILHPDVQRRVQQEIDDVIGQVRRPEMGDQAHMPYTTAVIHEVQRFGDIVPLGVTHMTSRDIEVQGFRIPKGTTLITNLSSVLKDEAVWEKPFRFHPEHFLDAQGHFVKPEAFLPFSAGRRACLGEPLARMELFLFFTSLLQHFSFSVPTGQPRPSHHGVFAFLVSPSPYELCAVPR
In short: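 Chemicals tested for interference with CYP2D6 activity; proluciferin substrate, NADPH regeneration, 1 h at room temperature, luminescent detection.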

[10] = target: Cytochrome P450 2C19 (Homo sapiens) (UniProt P33261); test: Cytochrome P450 Family 2 Subfamily C Member 19 (CYP2C19) small molecule antagonists: luciferase reporter qHTS assay (AID 1671197); note: nearly all actives have a fitted effect of over 65% in size; note: potency is the fitted concentration of half-maximal effect
Chain of Cytochrome P450 2C19 (Homo sapiens) (P33261 whole entry, looked up): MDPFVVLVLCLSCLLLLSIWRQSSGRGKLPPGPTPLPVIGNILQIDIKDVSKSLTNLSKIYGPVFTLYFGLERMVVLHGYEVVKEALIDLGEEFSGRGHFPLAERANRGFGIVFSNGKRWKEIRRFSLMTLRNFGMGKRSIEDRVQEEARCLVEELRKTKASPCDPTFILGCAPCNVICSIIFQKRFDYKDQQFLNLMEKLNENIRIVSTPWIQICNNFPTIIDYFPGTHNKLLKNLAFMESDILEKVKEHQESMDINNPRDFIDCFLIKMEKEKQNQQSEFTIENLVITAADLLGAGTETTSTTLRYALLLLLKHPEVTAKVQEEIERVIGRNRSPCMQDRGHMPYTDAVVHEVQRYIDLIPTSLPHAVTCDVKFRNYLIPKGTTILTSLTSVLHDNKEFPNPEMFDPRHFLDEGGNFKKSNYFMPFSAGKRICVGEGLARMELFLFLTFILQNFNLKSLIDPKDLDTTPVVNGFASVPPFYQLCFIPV
In short: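 Quantitative high-throughput screen of the Tox21 library using CYP2C19 with proluciferin substrate. Reaction: NADPH regeneration, 37C, 1 h, after 10 min compound preincubation at room temperature. Readout: luminescence.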

[11] = target: Cytochrome P450 2C9 (Homo sapiens) (UniProt P11712); test: Cytochrome P450 Family 2 Subfamily C Member 9 (CYP2C9) small molecule antagonists: luciferase reporter qHTS assay (AID 1671198); note: nearly all actives have a fitted effect of over 50% in size; note: potency is the fitted concentration of half-maximal effect
Chain of Cytochrome P450 2C9 (Homo sapiens) (P11712 whole entry, looked up): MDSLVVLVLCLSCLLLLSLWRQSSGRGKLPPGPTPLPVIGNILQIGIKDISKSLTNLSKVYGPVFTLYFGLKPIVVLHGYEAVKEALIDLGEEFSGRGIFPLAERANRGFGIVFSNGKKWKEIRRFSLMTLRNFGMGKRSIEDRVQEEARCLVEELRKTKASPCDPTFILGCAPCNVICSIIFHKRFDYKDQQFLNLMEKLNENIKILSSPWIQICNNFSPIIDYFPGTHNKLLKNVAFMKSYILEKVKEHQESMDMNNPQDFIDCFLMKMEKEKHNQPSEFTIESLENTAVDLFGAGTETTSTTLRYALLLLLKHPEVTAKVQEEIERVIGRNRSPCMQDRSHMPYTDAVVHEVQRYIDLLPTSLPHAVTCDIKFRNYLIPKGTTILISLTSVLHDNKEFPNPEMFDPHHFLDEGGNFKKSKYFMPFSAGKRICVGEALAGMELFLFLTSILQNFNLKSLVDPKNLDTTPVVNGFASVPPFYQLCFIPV
In short: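 CYP2C9 activity was measured with a P450-Glo proluciferin substrate. Enzyme–substrate mix was held with compound for 10 min at room temperature, then NADPH regeneration solution was added for 1 h at 37C. Luciferin product was read as luminescence.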

[12] = target: Voltage-gated inwardly rectifying potassium channel KCNH2 (Homo sapiens) (UniProt Q12809); test: Human Ether-a-go-go-Related Gene (hERG) channel small molecule antagonists: fluorescence cell-based qHTS assay (AID 1671200); note: nearly all actives have a fitted effect of over 50% in size; note: potency is the fitted concentration of half-maximal effect
Chain of Voltage-gated inwardly rectifying potassium channel KCNH2 (Homo sapiens) (Q12809 whole entry, looked up): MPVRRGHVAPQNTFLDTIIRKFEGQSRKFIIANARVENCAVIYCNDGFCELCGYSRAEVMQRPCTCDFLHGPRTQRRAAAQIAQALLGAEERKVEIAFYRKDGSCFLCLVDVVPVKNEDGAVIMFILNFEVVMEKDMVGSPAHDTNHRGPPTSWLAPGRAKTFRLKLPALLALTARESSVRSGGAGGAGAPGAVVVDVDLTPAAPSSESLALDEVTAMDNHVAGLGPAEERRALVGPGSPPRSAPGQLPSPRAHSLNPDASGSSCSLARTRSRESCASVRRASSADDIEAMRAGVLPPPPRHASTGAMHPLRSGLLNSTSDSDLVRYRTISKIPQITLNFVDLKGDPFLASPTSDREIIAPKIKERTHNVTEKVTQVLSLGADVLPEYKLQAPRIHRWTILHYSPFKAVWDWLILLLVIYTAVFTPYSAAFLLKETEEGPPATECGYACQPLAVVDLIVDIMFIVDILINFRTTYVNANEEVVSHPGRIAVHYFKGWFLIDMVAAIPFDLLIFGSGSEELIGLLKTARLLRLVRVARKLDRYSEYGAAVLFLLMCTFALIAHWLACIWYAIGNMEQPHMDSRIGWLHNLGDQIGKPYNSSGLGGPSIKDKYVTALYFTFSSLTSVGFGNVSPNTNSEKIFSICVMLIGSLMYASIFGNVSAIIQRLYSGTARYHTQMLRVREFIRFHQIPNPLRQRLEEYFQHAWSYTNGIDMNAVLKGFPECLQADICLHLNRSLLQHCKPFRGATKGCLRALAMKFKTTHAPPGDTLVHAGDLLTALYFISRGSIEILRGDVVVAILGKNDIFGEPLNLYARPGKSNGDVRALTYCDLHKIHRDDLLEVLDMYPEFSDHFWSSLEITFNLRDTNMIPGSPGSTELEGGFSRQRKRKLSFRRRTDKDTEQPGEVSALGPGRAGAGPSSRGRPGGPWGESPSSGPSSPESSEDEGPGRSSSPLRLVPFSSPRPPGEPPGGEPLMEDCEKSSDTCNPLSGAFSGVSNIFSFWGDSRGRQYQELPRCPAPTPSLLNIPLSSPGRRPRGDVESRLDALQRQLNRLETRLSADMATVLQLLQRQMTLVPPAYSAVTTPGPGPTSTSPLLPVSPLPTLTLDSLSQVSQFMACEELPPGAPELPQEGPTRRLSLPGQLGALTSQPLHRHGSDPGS
In short: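 Quantitative HTS in hERG-U2OS cells: thallium entry through the channel reports activity, read as continuous 480/540 nm fluorescence over 2 min after stimulus addition.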

[13] = target: Cytochrome P450 3A4 (Homo sapiens) (UniProt P08684); test: Cytochrome P450 Family 3 Subfamily A Member 4 (CYP3A4) small molecule antagonists: luciferase reporter qHTS assay (AID 1671201); note: nearly all actives have a fitted effect of over 50% in size; note: potency is the fitted concentration of half-maximal effect
Chain of Cytochrome P450 3A4 (Homo sapiens) (P08684 whole entry, looked up): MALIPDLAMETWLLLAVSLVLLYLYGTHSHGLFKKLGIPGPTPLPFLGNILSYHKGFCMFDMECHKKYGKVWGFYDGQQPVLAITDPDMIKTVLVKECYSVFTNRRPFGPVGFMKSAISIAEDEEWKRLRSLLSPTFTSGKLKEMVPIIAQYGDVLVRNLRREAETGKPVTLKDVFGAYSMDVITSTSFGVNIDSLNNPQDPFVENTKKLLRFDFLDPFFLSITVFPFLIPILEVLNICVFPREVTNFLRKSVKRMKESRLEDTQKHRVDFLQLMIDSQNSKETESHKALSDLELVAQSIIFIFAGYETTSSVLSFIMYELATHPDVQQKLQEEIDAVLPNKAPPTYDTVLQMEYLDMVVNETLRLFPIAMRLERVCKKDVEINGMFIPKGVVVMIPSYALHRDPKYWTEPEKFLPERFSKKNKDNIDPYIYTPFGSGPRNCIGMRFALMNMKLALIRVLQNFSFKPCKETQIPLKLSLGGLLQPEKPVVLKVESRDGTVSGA
In short: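 Inhibition of CYP3A4 is measured as loss of light: the enzyme converts a proluciferin substrate to luciferin, detected luminescently. Reaction ran 1 h at room temperature with NADPH regeneration after a 10 min compound preincubation.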

[14] = target: Cytochrome P450 1A2 (Homo sapiens) (UniProt P05177); test: Cytochrome P450 Family 1 Subfamily A Member 2 (CYP1A2) small molecule antagonists: luciferase reporter qHTS assay (AID 1671199); note: nearly all actives have a fitted effect of over 50% in size; note: potency is the fitted concentration of half-maximal effect
Chain of Cytochrome P450 1A2 (Homo sapiens) (P05177 whole entry, looked up): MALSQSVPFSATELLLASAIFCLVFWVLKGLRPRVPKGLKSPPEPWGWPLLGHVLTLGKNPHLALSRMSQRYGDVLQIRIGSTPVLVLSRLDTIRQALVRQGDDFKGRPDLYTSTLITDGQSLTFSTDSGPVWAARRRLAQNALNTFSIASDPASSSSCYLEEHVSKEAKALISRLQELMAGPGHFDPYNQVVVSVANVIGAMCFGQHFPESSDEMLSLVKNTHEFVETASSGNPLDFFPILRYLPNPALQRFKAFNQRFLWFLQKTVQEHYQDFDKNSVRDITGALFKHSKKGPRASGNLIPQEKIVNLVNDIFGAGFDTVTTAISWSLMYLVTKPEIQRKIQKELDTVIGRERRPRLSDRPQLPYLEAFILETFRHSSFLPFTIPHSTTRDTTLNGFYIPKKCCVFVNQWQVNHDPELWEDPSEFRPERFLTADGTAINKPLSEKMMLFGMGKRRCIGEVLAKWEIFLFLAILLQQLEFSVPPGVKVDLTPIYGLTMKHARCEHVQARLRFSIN
In short: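 Read-out is luminescence from luciferin detection reagent (20 min) proportional to CYP1A2 activity; compounds in DMSO preincubated 10 min with enzyme and proluciferin substrate, then NADPH regeneration solution, 1 h, room temperature.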

[15] = Caspase-3/7 induction in HepG2 cells by small molecules, qHTS assay (AID 1346978); note: nearly all actives have a fitted effect of over 15% in size
In short: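 Wild-type HepG2 cells (2,000/well) were settled 5 h at 37 C, 5% CO2, then exposed to compounds in DMSO for 17 h. Caspase-3/7 activity was read by luminescence 30 min after adding Caspase-Glo 3/7 reagent at room temperature.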

[16] = target: Nuclear receptor subfamily 1 group I member 2 (Homo sapiens) (UniProt O75469); test: CYP3A4 induction through human pregnane X receptor (PXR) by small molecules, qHTS assay (AID 1346984); note: nearly all actives have a fitted effect of over 40% in size
In short: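 After 24 h at 37C with compound, DPX-2 cells (HepG2, co-transfected PXR response element and CYP3A4 promoter-luciferase) got 3uM final P450-Glo Luciferin-IPA for 3 h; One-Glo luminescence followed.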
% is set by controls: 0 for no effect and ±100 for the full control effect.

O=c1[nH]c(=O)n([C@H]2C[C@H](O)[C@@H](CO)O2)cc1C(F)(F)F
inactive: Potency [1] | Potency [2] | Potency [3] | outcome [4] | Potency [5] | Potency [6] | max activation [7] 3.55% | Potency [8] | Potency [9] | Potency [10] | Potency [11] | Potency [12] | Potency [13]

COC(C)CCO (stereo not given)
inactive: Potency [1] | Potency [2] | Potency [3] | outcome [4] | Potency [5] | Potency [6] | Potency [9] | Potency [10] | Potency [11] | Potency [14] | Potency [12] | Potency [13]

CC1=C2[C@H](/C=C(\C)C(=O)O)CC[C@@H](C)[C@H]2CC1
inactive: Potency [1] | Potency [15] | Potency [3] | outcome [4] | Potency [5] | Potency [12] | Potency [13]
active: Potency [6] 56.5 µM | Potency [10] 73.7 µM | Potency [11] 65.6 µM | Potency [14] 65.6 µM

CNCCC(Oc1ccccc1OC)c1ccccc1 (stereo not given)
inactive: Potency [1] | Potency [15] | Potency [3] | outcome [4] | Potency [5] | Potency [10] | Potency [11]
active: Potency [9] 0.977 µM | Potency [12] 8.49 µM

CCOC(=O)C1CC(=O)C(=C(O)C2CC2)C(=O)C1 (stereo not given)
inactive: Potency [1] | Potency [15] | Potency [3] | outcome [4] | Potency [5] | Potency [6] | Potency [9] | Potency [14] | Potency [12] | Potency [13]
active: Potency [10] 71 µM

O=C1CCN(c2ccccc2)N1
active: Potency [9] 35.7 µM | Potency [10] 80 µM | Potency [11] 8 µM | Potency [14] 35.7 µM | Potency [13] 35.7 µM
inactive: Potency [1] | Potency [15] | Potency [3] | outcome [4] | Potency [5] | Potency [12]

C/C(=N\O)[C@@H](C)NCC(C)(C)CN[C@H](C)/C(C)=N/O
inactive: Potency [1] | Potency [15] | Potency [3] | outcome [4] | Potency [5] | Potency [6] | Potency [10] | Potency [11] | Potency [14] | Potency [12]

COC(=O)C(C)O (stereo not given)
inactive: Potency [1] | Potency [2] | Potency [3] | outcome [4] | Potency [5] | Potency [6] | Potency [9] | Potency [10] | Potency [11] | Potency [12] | Potency [13]

COc1cc(N)c(Cl)cc1C(=O)NC1CCN(Cc2ccccc2)CC1
inactive: Potency [1] | Potency [15] | Potency [3] | outcome [4] | Potency [5] | Potency [6] | max activation [7] -4.93% | Potency [16] | Potency [8] | Potency [11]
active: Potency [9] 0.0309 µM | Potency [13] 1.55 µM

O=C1CCCCCCCCCCC(=O)OCCO1
inactive: Potency [1] | Potency [15] | Potency [3] | outcome [4] | Potency [5] | Potency [6] | Potency [9]
active: Potency [10] 35.6 µM | Potency [14] 22.4 µM | Potency [13] 31.7 µM

CC(C)(C)c1cccc(O)c1
inactive: Potency [1] | Potency [2] | Potency [3] | Potency [5] | Potency [6] | Potency [9] | Potency [10] | Potency [12] | Potency [13]

CC1(O)CSC(C)(O)CS1 (stereo not given)
active: Potency [14] 39.9 µM
inactive: Potency [1] | Potency [2] | Potency [3] | outcome [4] | Potency [5] | Potency [6] | Potency [9] | Potency [12]

CN1CCC[C@@H]1Cc1c[nH]c2ccc(CCS(=O)(=O)c3ccccc3)cc12
inactive: Potency [1] | Potency [2] | Potency [3] | outcome [4] | Potency [5] | max activation [7] 0.279% | Potency [10] | Potency [14]
active: Potency [9] 13.8 µM | Potency [11] 17.4 µM

CCOC(=O)CS
active: Potency [10] 82 µM | Potency [14] 65.1 µM
inactive: Potency [1] | Potency [2] | Potency [3] | outcome [4] | Potency [5] | Potency [6] | Potency [9] | Potency [12] | Potency [13]

CC(=O)N[C@@H](CC(C)C)C(=O)O
inactive: Potency [1] | Potency [15] | Potency [3] | outcome [4] | Potency [5]

C=CCCCCCCCCO
inactive: Potency [1] | Potency [15] | Potency [3] | outcome [4] | Potency [5] | Potency [6] | Potency [9] | Potency [10] | Potency [12] | Potency [13]
active: Potency [14] 39.9 µM

N#Cc1ccc(C(c2ccc(C#N)cc2)n2cncn2)cc1
inactive: Potency [1] | Potency [15] | Potency [3] | outcome [4] | Potency [5] | Potency [6] | max activation [7] 0.445% | Potency [16] | Potency [8] | Potency [9] | Potency [12]
active: Potency [10] 13.3 µM

CCOc1ccc2nc(N)sc2c1
active: Potency [6] 17.1 µM | Potency [9] 39.6 µM | Potency [10] 22.3 µM | Potency [11] 31.5 µM | Potency [14] 17.7 µM
inactive: Potency [1] | Potency [15] | Potency [3] | outcome [4] | Potency [5]

Cc1cn([C@@H]2O[C@H](CO)[C@@H](O)[C@@H]2F)c(=O)[nH]c1=O
inactive: Potency [1] | Potency [2] | Potency [3] | outcome [4] | Potency [5] | Potency [6] | Potency [9] | Potency [10] | Potency [11] | Potency [14] | Potency [12] | Potency [13]

CN1CCN(N)CC1
inactive: Potency [1] | Potency [15] | Potency [3] | outcome [4] | Potency [5] | Potency [6] | Potency [9] | Potency [10] | Potency [11] | Potency [12] | Potency [13]
